# Screening results as filed in PubChem BioAssay.
# MBNL1-CUG inh: MBNL1-poly(CUG) RNA binding inhibition. 280,000 compounds, 0.036% hits. Potency, µM (titrated, usually from 57.5 µM), for the others: at the top dose activity change, negative = inhibition, hits mostly inhibitors. Q9NR56. TR-FRET MBNL1-His/biotin-(CUG)12 binding, 665/545 ratio; active = well fitted inhibition curve with a large enough effect in the signal ratio, with a control signal flat, not every such curve was filed as active; inconclusive = small, poorly fitted or top-dose-only effect, or effect the other way, or a change in a side signal; inactive = no such curve, though single readings can be large or run the other way; the % refers to the signal ratio; also: potency is read from the fitted curve at half-maximal effect; % is scaled to controls: 0 for no effect and ±100 for the full control effect
#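 Compounds (final 92 nM to 58 uM) are added to His-tagged MBNL1 and biotin-(CUG)12, then terbium anti-His antibody and streptavidin-XL665 (5 nM final). After 60 min at room temperature, the 665/545 nm ratio is read.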
# RORgamma inh: inhibitors of mouse ROR gamma transcriptional activity | Drosophila S2 Gal4-RORgamma UAS-luciferase reporter, 20 h | Potency, µM (titrated, usually from 53.6 µM), inactives show top-dose activity change, negative = inhibition, actives largely listed as inhibitors | 310,000 compounds, 5.4% hits; also: potency is read from the fitted curve at half-maximal effect; % is scaled to controls: 0 for no effect and ±100 for the full control effect; nearly all actives have a fitted effect of over 60% in size
#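 Using a luciferase readout, inhibitors were identified by reduced reporter activity in Drosophila cells coexpressing a copper-inducible Gal4–ROR gamma fusion and UAS-driven Photinus luciferase, incubated 20 hr after 700 uM copper sulfate.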
# CtBP-E1A inh: blocks the CtBP interaction with E1A | AlphaScreen GST-E1A/His-CtBP binding, 1536-well; active compounds read low | activity change, % (no concentration beside the values) | 340,000 compounds, 0.49% hits | AID 651724; in the data active = activity change below about -65%; inconclusive = mostly about -30% to -63%; also: % is scaled to controls: 0 for no effect and ±100 for the full control effect
#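 Protein mix (5X: 125 nM each GST-E1A, His-CtBP) was incubated with pinned compound 2 h at 37 deg C in dark, in 50 mM Tris pH 8.0 buffer with 300 mM NaCl. Glutathione donor and nickel acceptor beads followed; AlphaScreen signal read after 1 h.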
# VP16 counter: inhibits Gal4-VP16 luciferase reporter, ROR gamma counter-screen; Drosophila S2 Gal4-VP16 UAS-luciferase, luminescence, 20 h; Potency, µM (titrated, usually from 53.6 µM), for inactives: top-dose activity, negative = inhibition, actives largely listed as inhibitors; 310,000 compounds, 3.5% hits;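 also: Gal4-VP16 expression switched on by copper sulfate through the metallothionein promoter; potency is read from the fitted curve at half-maximal effect; % is scaled to controls: 0 for no effect and ±100 for the full control effect; nearly all actives have a fitted effect of over 50% in size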
# Six1-Eya2 blk: blocks human Six1 binding to Eya2; AlphaScreen GST-Six1/His-Eya2 binding, biochemical; active compounds read low; activity change, % (concentration not given with the values); 360,000 compounds, 0.56% hits; AID 651725; in the data active = activity change below about -65%; inconclusive = mostly about -30% to -63%; also: % is scaled to controls: 0 for no effect and ±100 for the full control effect
#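 Homogeneous AlphaScreen proximity assay pairing GST-Six1 with His-tagged Eya2 (added as 5X mix: 250 nM and 500 nM) in 50 mM Tris pH 8.0, 300 mM NaCl, 1 mM TCEP. Glutathione donor and nickel acceptor beads; 1 h, 37 °C, dark.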
# CBFb RUNX1 block: blocks binding between human CBF-beta and RUNX1. Q01196+Q13951. AlphaScreen CBFb-His/RUNX1-biotin binding, biochemical. Potency, µM (titrated, usually from 59.8 µM), without a hit: at the top dose activity, negative = inhibition, hits mostly inhibitors. 230,000 tested, under 10 active. AID 1477; also: % of control where 0% means no effect
# Target sequence (Q01196 whole entry, looked up): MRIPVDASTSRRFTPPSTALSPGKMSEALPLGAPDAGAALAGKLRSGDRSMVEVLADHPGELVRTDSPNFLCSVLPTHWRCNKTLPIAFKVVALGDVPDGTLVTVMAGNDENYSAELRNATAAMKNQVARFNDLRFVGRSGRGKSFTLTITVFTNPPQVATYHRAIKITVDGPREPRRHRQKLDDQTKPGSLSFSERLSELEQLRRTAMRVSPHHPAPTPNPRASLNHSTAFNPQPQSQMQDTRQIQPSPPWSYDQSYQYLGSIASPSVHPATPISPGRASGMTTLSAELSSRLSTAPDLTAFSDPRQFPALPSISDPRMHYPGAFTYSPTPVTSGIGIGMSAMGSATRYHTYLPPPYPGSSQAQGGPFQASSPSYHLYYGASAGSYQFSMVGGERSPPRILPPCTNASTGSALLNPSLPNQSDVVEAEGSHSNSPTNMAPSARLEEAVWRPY
# Target sequence (Q13951 whole entry, looked up): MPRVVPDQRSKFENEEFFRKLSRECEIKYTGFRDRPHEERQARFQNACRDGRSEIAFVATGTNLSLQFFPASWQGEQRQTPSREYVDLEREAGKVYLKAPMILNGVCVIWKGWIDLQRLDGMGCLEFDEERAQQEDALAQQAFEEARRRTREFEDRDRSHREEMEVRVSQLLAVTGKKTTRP
#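 Read-out: AlphaScreen. Format: His-CBF-beta with biotinylated RUNX1 (30 nM each) preincubated 20 min, compound 15 min, Ni-chelate plus streptavidin beads 90 min; room temperature throughout.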
# An asterisk follows results filed as active; ? = inconclusive; / = no result shown; [ ] = remark or other dose. A selection: hits, their analogues and other compounds. The true share with any hit is near 5.5%. Unless noted, calls follow the shape of the dose curve; as a rule, active = well fitted curve in the direction sought with a large enough effect; inconclusive = small, poorly fitted or top-dose-only effect, or another doubt; inactive = no such curve, though single readings can be large; an effect the other way counts as inactive or inconclusive.
SMILES,MBNL1-CUG inh,RORgamma inh,CtBP-E1A inh,VP16 counter,Six1-Eya2 blk,CBFb RUNX1 block
O=C(CN1C(=O)NC2(CCCCC2)C1=O)NNC(=O)C1CC1,/,/,-27.1,/,-9.4,/
COc1ccc(CCNC(=S)NC(=O)c2c(-c3ccccc3Cl)noc2C)cc1OC,-0.3%,8.91µM*,/,?,3.3,1.5%
Cn1ccnc1/C(=N\NC(=O)c1ccccc1)c1cccc([N+](=O)[O-])c1,?,-86.3%,-1.2,-12.0%,-3.5,6.0%
COc1coc(C(O)CN)cc1=O (configuration not stated),-2.2%,45.0%,-24.1,0.6%,-16.4,10.1%
COc1ccc(C(=O)NC(=S)NNC(=O)c2ccc(NC(C)=O)cc2)cc1Br,17.9%,7.94µM*,?,?,?,?
Cc1cccc(N2CCN(C(=O)CCCSc3nc4ccccc4[nH]3)CC2)c1C,-25.0%,?,3.4,22.4µM*,-0.7,-2.3%
Fc1ccccc1NC(=S)NNc1ncc(C(F)(F)F)cc1Cl,0.0%,?,-1.0,15.8µM*,-0.3,-1.3%
S=c1[nH]nc(CNc2ccc(Cl)cc2)n1Cc1ccccc1,-4.9%,3.55µM*,-12.4,-17.1%,-0.9,-11.3%
COc1ccc(-n2nc3c(N4CCC(C(=O)NCc5cccc(C)c5)CC4)nnc(C)c3c2C)cc1,23.5%,?,/,20µM*,24.7,/
CCc1ccccc1NC(=S)N1CCN(c2cccc(OC)c2)CC1,2.1%,10µM*,-1.1,?,-13.9,/
Cc1ccc(/C=N/Nc2nc(C(C)(C)C)cs2)o1,15.2%,-37.5%,/,-2.5%,-11.3,-11.5%
COc1cccc(C(CNC(=O)c2ccc(Cl)c(S(=O)(=O)N3CCCC3)c2)N(C)C)c1 (configuration not stated),/,/,0.4,/,2.0,/
S=C(NCCc1ccccc1)N/N=C/c1cccc(Cl)c1Cl,-22.7%,22.4µM*,8.0,?,-5.7,1.0%
CSc1ncc(Cl)c(C(=O)Nc2ccc(NC(C)=O)cc2)n1,24.7%,-20.3%,-5.1,2.0%,-8.1,4.4%
COc1ccc(/C=C/C(=O)c2cc(F)ccc2OC(=O)c2ccccc2)cc1OC,/,/,0.1,/,0.8,/
COc1cc2c(cc1OC)CN(c1nc(CN3CCCCC3)nc3sc4c(c13)CCCC4)CC2,/,11.2µM*,-17.3,?,-20.1,-4.9%
O=c1[nH]c2ccccc2nc1-c1ccccc1,?,24.7%,-3.9,-12.1%,20.7,3.9%
CCOC(=O)N1CCN(S(=O)(=O)c2ccc(C(=O)Nc3nc4c(s3)CC(C)CC4)cc2)CC1 (configuration not stated),1.9%,-16.2%,-11.2,-0.1%,6.8,-0.6%
O=C(C(O)c1ccccc1)N1CCN(S(=O)(=O)c2ccc(OC(F)(F)F)cc2)CC1 (configuration not stated),/,/,-1.1,/,8.9,/
O=C(N/N=C/c1cc(Br)ccc1O)C(c1ccncc1)N1CCOCC1 (configuration not stated),27.6%,5.01µM*,14.2,15.8µM*,-89.2*,-1.9%
Cc1cc(N2CCCCC2)n2ncc(-c3ccc(Cl)cc3)c2n1,-3.8%,37.0%,59.6,?,34.7,?
CC(C)(C)c1ccc(C(=O)O/N=C(\N)c2ccccc2)cc1,-7.9%,1.12µM*,/,6.31µM*,12.8,/
COc1cc(/C=N\NC(C)=O)ccc1OC/C=C/c1ccccc1,3.1%,?,0.8,0.447µM*,-0.3,/
COC(=O)[C@H](CO)N1C(=O)[C@@H]2[C@H](C1=O)C1C=C[C@H]2C1,/,/,0.0,/,9.1,/
CCSc1nnc(NC(=O)c2ccc3ccccc3n2)s1,21.3%,1µM*,-9.9,0.708µM*,-16.8,-6.7%
SMILES,MBNL1-CUG inh,RORgamma inh,CtBP-E1A inh,VP16 counter,Six1-Eya2 blk,CBFb RUNX1 block
O=C(Cn1nnc(-c2ccc3c(c2)OCO3)n1)Nc1ccccc1C(=O)O,-7.1%,-13.3%,-0.6,-18.2%,-9.2,/
COc1ccc(C)c2sc(NC(=O)CCS(=O)(=O)c3ccccc3)nc12,-4.4%,-10.5%,-3.7,?,-23.3,/
CNC(=S)N/N=C(\C)c1ccc(C(C)(C)C)cc1,6.1%,1.12µM*,14.3,0.891µM*,16.3,4.7%
COc1ccc(OC)c(/C=C/C(=O)c2ccc3c(c2)OCCO3)c1,3.5%,10µM*,/,-24.7%,4.7,/
COc1ccc(-c2ccc(OC)c(C3C4C=CCCC4(C)C(=O)N3Cc3ccccc3)c2)cc1OC (configuration not stated),/,44.2%,/,-19.1%,/,-24.1%
Cc1ccccc1-c1ccc2ncnc(NCc3cccs3)c2c1,/,28.0%,/,-8.8%,/,/
O=C(OCC(=O)N1CCCCCC1)c1cc(S(=O)(=O)N2CCOCC2)ccc1F,/,/,-0.1,/,1.2,/
C[C@@H]1CCCCO[C@@H](CN(C)C(=O)Nc2ccc3c(c2)OCO3)[C@@H](C)CN([C@H](C)CO)C(=O)c2cc(N(C)C)ccc2O1,/,/,4.1,/,6.2,/
COc1ccccc1C/C(N)=N/OC(=O)c1cccc([N+](=O)[O-])c1,?,10µM*,-22.4,-24.4%,?,5.2%
COc1ccc(-n2c(=S)[nH]c3cc(C(=O)NCCCN4CCOCC4)ccc3c2=O)cc1OC,277.8%,-14.9%,-0.7,3.9%,-21.6,/
Cc1ccc2cccc(OCc3ccccc3)c2n1,15.0%,14.1µM*,3.2,-0.6%,1.4,5.8%
O=C(Nc1nc2ccccc2[nH]1)c1ccc(OC(F)F)cc1,1.4%,5.62µM*,-7.8,?,1.1,/
O=C(NNC1=NCCC1)c1cccc(Br)c1,-1.9%,?,-3.8,?,1.7,6.5%
CC(C)CN(C(=O)c1cc(Cl)nc2ccccc12)c1c(N)n(Cc2ccccc2)c(=O)[nH]c1=O,/,/,0.0,/,28.5,/
CC(O)(c1ccc(Cl)cc1)c1ccc(Cl)cc1,/,-5.0%,/,?,/,?
CC(C)N1CCc2c(sc(NC(=O)c3ccc([N+](=O)[O-])o3)c2C(N)=O)C1,?,7.08µM*,/,?,/,/
COc1ccc(C(=O)Nc2ccccc2C(=O)N2CCOCC2)cc1Br,-0.2%,-0.1%,3.4,-6.0%,-9.1,/
Cc1cccc(-n2ncc3c(Nc4ccc(F)cc4)ncnc32)c1,-6.8%,-13.4%,-5.3,11.2µM*,-9.3,11.0%
COc1ccccc1C1=NOC(Cn2c(NCCOCCO)nc3c2c(=O)n(C)c(=O)n3C)C1 (configuration not stated),3.5%,-3.7%,/,-5.9%,3.3,9.2%
C=C(C)CNC(=S)N/N=C/c1ccco1,?,0.562µM*,-0.1,3.16µM*,2.9,5.7%
